Test results as given in PubChem BioAssay (NCATS).
Records with an inconclusive call do not appear. Calls of active or inactive are those of the source. The call rests on the fitted dose curve; in most records, active means well fitted inhibition curve with a large enough effect; inconclusive means small, poorly fitted or top-dose-only effect; inactive means flat fitted curve, though single readings scatter.

What was measured:
Assay in all cases: Cytotoxic Profiling of Annotated Libraries Using Quantitative High-Throughput Screening (AID 1296008); further: nearly all actives have a fitted effect of over 60% in size
Conditions in all cases: Five cell lines viability, CellTiter-Glo ATP luminescence, 48-72 h; max response: active compounds read low
CRL-7250 = normal cell line; test system: CRL-7250
Method in brief: (§1)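 Cytotoxicity was measured as CellTiter-Glo ATP luminescence, read after 10 min at room temperature. Compound treatment of the cells lasted 48 or 72 hr at 37 degrees Celsius in a qHTS format.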

HaCat = test system: HaCat
Method in brief: as §1

KB-3-1 = test system: KB-3-1
Method in brief: as §1

NIH3T3 = test system: NIH3T3
Method in brief: as §1

Measured: max response
On the % scale 0 is the no-effect control and ±100 the full control effect.

CC1=C(C(=O)OC2CCCCC2)C(c2ccc([N+](=O)[O-])cc2)C2=C(CC(C)(C)CC2=O)N1 (configuration not stated)
inactive: CRL-7250 1.32% | HaCat -9.38% | KB-3-1 -12% | NIH3T3 -3.56%

COc1ccc(C(=O)Nc2c(Cl)cncc2Cl)cc1OC1CCCC1
inactive: CRL-7250 -3.72% | HaCat -24.5% | KB-3-1 -14.8% | NIH3T3 -4.74%

COc1ccc(Sc2ccc(NC(=O)c3ccccc3Cl)cc2C#N)cc1
inactive: CRL-7250 -14.2% | HaCat -11.3% | KB-3-1 -1.86% | NIH3T3 -6.24%

COc1ccc(C2Oc3c(OC)cc(CCCO)cc3C2COC2OC(CO)C(O)C(O)C2O)cc1OC (configuration not stated)
inactive: CRL-7250 | HaCat 1.52% | KB-3-1 -12.2% | NIH3T3 -1.06%

C/C=C(\C)C(=O)OC1C(C)C2(O)C(C=C(CO)CC3(O)C(=O)C(C)=CC32)C2C(C)(C)C12OC(=O)C(C)C (configuration not stated)
inactive: CRL-7250 -36% | HaCat -1.92% | KB-3-1 -0.0958% | NIH3T3 1.03%

Nc1nc2c(cnn2CCCc2ccc(O)cc2)c2nc(-c3ccco3)nn12
inactive: CRL-7250 | HaCat -2.77% | KB-3-1 8.63% | NIH3T3 3.84%

COc1c(F)cccc1C(=O)N1C[C@@H](C)CC[C@H]1CNc1ccc(Br)cn1
inactive: CRL-7250 -14.6% | HaCat 1.51% | KB-3-1 -16% | NIH3T3 -27.7%

CC1(CO)CC(O)[C@]2(C(=O)O)CCC34CC3(C=CC3[C@]5(C)C(CC[C@]34C)C(C)(CO)[C@@H](O)[C@H](O)[C@@H]5O)C2C1 (some centres not stated)
inactive: CRL-7250 -11.7% | HaCat -0.72% | KB-3-1 | NIH3T3 -3.3%
